From PubChem BioAssay
Most compounds without a hit are left out; they make up all but 7.9% or so of the library.
LASV entry inh: inhibitors of Lassa virus binding or cell entry; Lassa virus pseudotype entry inhibition, cell reporter; Potency, µM (titrated, usually from 37.9 µM), for the others: at the top dose activity change, negative = inhibition, actives largely listed as inhibitors; hit rate 1.2% among 300,000; calls by dose curve; tested in HEK293 cells; note: potency is the fitted concentration of half-maximal effect; nearly all actives have a fitted effect of over 50% in size
FMDV antiviral: antivirals against foot and mouth disease virus. FMDV antiviral cell-based qHTS. Potency, µM (top dose mostly 57.9 µM), for inactives: at the top dose activity change, negative = inhibition, actives largely listed as inhibitors. hit rate 1.2% among 410,000; calls by dose curve; tested in HEK293T cells; note: read-out not given here; potency is the fitted concentration of half-maximal effect; nearly all actives have a fitted effect of over 45% in size
HCMV antiviral: inhibitors of human cytomegalovirus; HFF cells, HCMV-luciferase reporter, 72 h; hits give low values; activity change, negative = inhibition, % at 57.5 µM; hit rate 4.5% among 410,000; in the data active = activity change below about -60%; inconclusive = no clear call, values can overlap the other calls; inactive = above about -39%
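Steps: HFFs plated, 16 h 37C; compounds added; HCMV-luciferase added to MOI 1 PFU/cell; 72 h 37C; OneGlo reagent, 5 min room temperature; luminescence read, normalized to controls.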
HCV inhibitor: blocks hepatitis C virus | Huh7.5.1 HCVcc-Cre infection, luciferase reporter, 44 h | AID 651820 | hit rate 3.4% among 340,000 | Potency, µM (doses to about 41.8 µM), inactives show at the highest dose activity change, negative = inhibition, usual class: inhibitors; active = well fitted inhibition curve with a large enough effect; inconclusive = small, poorly fitted or top-dose-only effect, or another doubt; inactive = no such curve, though single readings can be large or run the other way; note: potency is the fitted concentration of half-maximal effect
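Luciferase read-out (15 sec integration) after a 15 min room-temperature substrate step quantifies HCVcc-Cre infection. Cells, 1,000 per well, had compound added 4 h post-plating, then virus at ~0.5 moi, and were cultured 44 h.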
Marburg entry inh: inhibitors of Marburg virus binding or cell entry; Marburg virus pseudotyped entry inhibition, cell reporter; Potency, µM (titrated, usually from 37.8 µM), for inactives: top-dose activity change, negative = inhibition, actives largely listed as inhibitors; hit rate 1.8% among 300,000; calls by dose curve; tested in HEK293 cells; note: potency is the fitted concentration of half-maximal effect
* marks the source's active call; other numbers are inactive results; [ ] = another dose, or the depositor's remark. % is set by controls: 0 for no effect and ±100 for the full control effect.

How did Cc1cc(C)nc(/N=C(\N)Nc2ccc(C(C)C)cc2)n1 do in these assays?
LASV entry inh: inconclusive; FMDV antiviral: 14µM*; HCMV antiviral: -63*; HCV inhibitor: 11µM*; Marburg entry inh: 10µM*

What do the screens show for `COc1ccccc1-c1ccnc(-n2ncc(C(=O)N(C)C(C)c3ccon3)c2C2CC2)n1` (centres undefined)?
FMDV antiviral: 47%

Results for COC(=O)C1CCN(Cc2ccc3c(c2)CN(C(=O)c2cc(C)on2)CCO3)CC1 ?
FMDV antiviral: -2%

How did O=c1cc(-c2ccc(O)cc2)oc2ccc3ccccc3c12 do in these assays?
FMDV antiviral: 5.6µM*; HCMV antiviral: -86*; HCV inhibitor: 13µM*

How did CC1(C)CC(NC(=O)COc2ccc(Br)cc2Cl)CC(C)(C)N1 do in these assays?
FMDV antiviral: -31%; HCMV antiviral: -16; HCV inhibitor: 25µM*

Results for CC(C)(C)c1ccc(NC(=O)CSc2n[nH]c(=O)n2C2CC2)cc1 ?
FMDV antiviral: inconclusive; HCMV antiviral: 0; HCV inhibitor: inconclusive

What do the screens show for `Fc1cccc(Nc2nc(-c3ccncc3)nc3ccccc23)c1`?
LASV entry inh: -10%; FMDV antiviral: 25µM*; HCMV antiviral: 73; HCV inhibitor: inconclusive; Marburg entry inh: inconclusive

How did CCCCN1CC(COc2ccc(OC)cc2)OCCS1(=O)=O (centres undefined) do in these assays?
HCMV antiviral: -22

How did Nc1ccccc1N=Cc1ccc(-c2cccc(Cl)c2)o1 do in these assays?
LASV entry inh: inconclusive; FMDV antiviral: inconclusive; HCMV antiviral: 42; HCV inhibitor: 10µM*; Marburg entry inh: inconclusive

What do the screens show for `CC(=O)Nc1ccc(NC(=O)Cc2sc(-c3cccnc3)nc2-c2ccc(C)cc2)cc1`?
LASV entry inh: -26%[46.1 µM]; FMDV antiviral: 31%; HCMV antiviral: -25; HCV inhibitor: -9%; Marburg entry inh: inconclusive

What do the screens show for `CCCc1cc(=O)[nH]c(/N=C(\N)Nc2ccccc2)n1`?
LASV entry inh: 3%; FMDV antiviral: 22%; HCMV antiviral: -7; HCV inhibitor: 4%; Marburg entry inh: 12%

How did COc1ccc(OC)c(NC(=O)CCc2c[nH]c3ccccc23)c1 do in these assays?
LASV entry inh: inconclusive; FMDV antiviral: -13%; HCMV antiviral: -16; HCV inhibitor: inconclusive; Marburg entry inh: inconclusive

What do the screens show for `O=C(O)c1ccc(CSc2nc3ccc(N4C(=O)C5C6C=CC(C6)C5C4=O)cc3s2)cc1` (centres undefined)?
LASV entry inh: -2%; FMDV antiviral: -10%; HCMV antiviral: 36; HCV inhibitor: 11%; Marburg entry inh: inconclusive

Results for N#CCC(=O)N/N=C/c1cc(-c2ccccc2)n(-c2ccc(Cl)cc2)c1-c1ccccc1 ?
LASV entry inh: inconclusive; FMDV antiviral: 25µM*; HCMV antiviral: inconclusive; HCV inhibitor: inconclusive; Marburg entry inh: inconclusive

Results for CC(C)(C)c1ccc(C(=O)NNC(=O)c2cccc(Br)c2)cc1 ?
LASV entry inh: inconclusive; FMDV antiviral: 18%; HCMV antiviral: -73*; HCV inhibitor: inconclusive; Marburg entry inh: inconclusive

How did Cc1cc(NCCCN2CCOCC2)n2ncc(-c3ccc(Cl)cc3)c2n1 do in these assays?
LASV entry inh: inconclusive; FMDV antiviral: 28%; HCMV antiviral: 55; HCV inhibitor: 13µM*; Marburg entry inh: -20%

What do the screens show for `COC(=O)C1Cc2c([nH]c3ccccc23)C2CCC(=O)N12` (centres undefined)?
FMDV antiviral: -6%; HCMV antiviral: -2

What do the screens show for `COc1ccc(NC(=O)c2cccc(S(=O)(=O)N3CCCCCC3)c2)cc1`?
LASV entry inh: -11%; FMDV antiviral: -2%; HCMV antiviral: -88*; HCV inhibitor: inconclusive; Marburg entry inh: -11%[46.1 µM]

What do the screens show for `CCC(C)C(NC)C(=O)O` (centres undefined)?
FMDV antiviral: -19%

How did COc1cccc([C@@H]2Oc3ccc(OC)cc3/C(=N/OC[C@@H](C)[C@H](OCc3ccccc3)C(C)C)[C@@H]2O)c1 do in these assays?
Marburg entry inh: 10%[14.2 µM]

Results for CO[C@H]1C[C@@H]2CC[C@@H](C)[C@@](O)(O2)C(=O)C(=O)N2CCCC[C@H]2C(=O)OC([C@H](C)C[C@@H]2CC[C@@H](O)[C@H](OC)C2)CC(=O)[C@H](C)/C=C(\C)[C@@H](O)[C@@H](OC)C(=O)[C@H](C)C[C@H](C)/C=C/C=C/C=C/1C (some centres undefined) ?
FMDV antiviral: -20%

How did CCCCC(=O)/C=C/n1c2c(oc1=S)CCCC2 do in these assays?
Marburg entry inh: 18µM*

Results for O=C1NC[C@H](CCCCN2CCN(CC3CCCCC3)C(=O)C2=O)N(CC2CCCCC2)C1=O ?
FMDV antiviral: -19%; HCMV antiviral: 4

How did C=CCNC(=O)/C(C#N)=C\c1cc(Cl)c(OCC)c(OC)c1 do in these assays?
LASV entry inh: -10%; FMDV antiviral: inconclusive; HCMV antiviral: -23; HCV inhibitor: -11%; Marburg entry inh: 22%

What do the screens show for `CCN(CC)S(=O)(=O)c1ccc(C)c(NC(=O)CNc2cccc(S(=O)(=O)N3CCOCC3)c2)c1`?
LASV entry inh: -10%; FMDV antiviral: -27%; HCMV antiviral: -4; HCV inhibitor: inconclusive; Marburg entry inh: 0%[46.1 µM]

How did COc1ccc2c(c1)C(c1ccc(Cl)cc1)NC(=O)C2 (centres undefined) do in these assays?
FMDV antiviral: -11%; HCMV antiviral: -2; HCV inhibitor: 2%

How did Cc1ccc(C)c(NC(=O)CN2C(=O)C3(SCC(=O)N3c3ccc(C)c(C)c3)c3ccccc32)c1 (centres undefined) do in these assays?
LASV entry inh: -1%[46.1 µM]; FMDV antiviral: -11%; HCMV antiviral: 17

What do the screens show for `CC(=O)c1c(C)[nH]c(C(=O)OCC(=O)Nc2ccccc2Cl)c1C`?
LASV entry inh: -26%; FMDV antiviral: 18µM*; HCMV antiviral: -10; HCV inhibitor: inconclusive; Marburg entry inh: inconclusive

How did CC(Sc1cccc[n+]1[O-])C(=O)Nc1ccc(Oc2ccccc2)cc1 (centres undefined) do in these assays?
LASV entry inh: -13%; FMDV antiviral: -21%; HCMV antiviral: 24; HCV inhibitor: -19%; Marburg entry inh: inconclusive

What do the screens show for `C/C(=N\NC(=O)Cc1ccc(Cl)cc1)c1ccccc1O`?
LASV entry inh: -19%[46.1 µM]; FMDV antiviral: 15%; HCMV antiviral: -67*; HCV inhibitor: inconclusive; Marburg entry inh: inconclusive

What do the screens show for `O=C(N/N=C/c1ccc(O)c(O)c1)c1ccc(CSc2cccc3cccnc23)cc1`?
LASV entry inh: -11%; FMDV antiviral: -10%; HCMV antiviral: -13; HCV inhibitor: 16µM*; Marburg entry inh: -5%

Results for O=C(CNCc1ccc(Cl)cc1)Nc1cc(S(=O)(=O)N2CCCC2)ccc1Cl ?
LASV entry inh: -17%; FMDV antiviral: inconclusive; HCMV antiviral: -15; HCV inhibitor: 7.9µM*; Marburg entry inh: inconclusive

Results for COC(=O)[C@]12CCCCC=C1N(Cc1ccc(Cl)cc1Cl)C(=O)[C@H](CC(=O)N1CCOCC1)C2 ?
FMDV antiviral: -18%; HCMV antiviral: 39
